Here are results for 13 compounds from PubChem BioAssay (EPA / NIEHS).

Assay [1] concerns the target Estrogen receptor (Homo sapiens) (UniProt P03372). Kind of assay: OT_ERa_GFPERaERE_0480: Odyssey Thera (OT) 8-hour HeLa Transcription Induction Assay for Estrogen Receptor (AID 2283381; active means hit-call score of the fitted dose curve at least 0.9, where 1 is the maximum; inactive means score below 0.9). In outline: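 GFP-ERE reporter, HeLa, 8 h exposure. Readout: fluorescence microscopy, high-content image analysis. Fit direction positive vs DMSO negative control.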
For assay [2] the target is unchanged. The assay is described as follows: OT_ERa_GFPERaERE_0120: Odyssey Thera (OT) 2-hour HeLa Transcription Induction Assay for Estrogen Receptor (AID 2283382). In outline: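 Fluorescence microscopy read-out: inducible fluorescent protein reporter in HeLa cells, imaged 2 h post-dose. Signal increase over DMSO negative control fitted as single primary endpoint via high content image analysis.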

For assay [3], the target named is Retinoic acid receptor RXR-alpha (Homo sapiens) (UniProt P19793). The assay is described as follows: OT_NURR1_NURR1RXRa_0480: Odyssey Thera (OT) 8-hour HEK293T Protein Complementation Assay for Nurr1/retinoid X receptor (RXR) (AID 2283385). The gist of the method:
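Read-out: fluorescence from protein-fragment complementation between Nurr1 and RXRα in human HEK293T cells, 8 h after dosing. DMSO served as negative control; increased signal counted as activity.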

Assay [4] has the same target. The assay is described as follows: OT_NURR1_NURR1RXRa_1440: Odyssey Thera (OT) 24-hour HEK293T Protein Complementation Assay for Nurr1/retinoid X receptor (RXR) (AID 2283386). The gist of the method: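 Fluorescence PCA read-out; HEK293T; 24 h post-dose; bait/prey fused to reporter fragments; gain-of-signal fit vs DMSO negative control.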
Assay [5] has as its target Peroxisome proliferator-activated receptor gamma (Homo sapiens) (UniProt P37231). Kind of assay: OT_PPARg_PPARgSRC1_0480: Odyssey Thera (OT) 8-hour Protein-Complementation Assay for Peroxisome Proliferator-activated Receptor Gamma / SRC-1 Co-activator (AID 2283387). The gist of the method:
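Protein-fragment complementation in HEK293T: Venus YFP halves (residues 1-158, 159-239, mutated to IFP1/IFP2) fused to PPARg/SRC-1. 8 h exposure; N/C ratio at 488 nm; DMSO negative control.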

The target is the same in assay [6]. Kind of assay: OT_PPARg_PPARgSRC1_1440: Odyssey Thera (OT) 24-hour Protein-Complementation Assay for Peroxisome Proliferator-activated Receptor Gamma/ SRC-1 Co-activator (AID 2283388). The gist of the method:
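HEK293T transiently transfected with PPARg/SRC-1 split-Venus YFP fusions 48 h before dosing, then treated 24 h at 37C. Fixed cells imaged; nuclear/cytoplasmic 488 nm fluorescence ratio, gain of signal versus DMSO.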

The nature of assay [7]: CEETOX_H295R_11DCORT: CeeTox H295R High-throughput Steroidogenesis Assay for 11-Deoxycortisol (11DCORT) (AID 2283432; active means hit-call score of the fitted dose curve at least 0.9, where 1 is the maximum; inactive means score below 0.9). Particulars: actives raise or lower the signal. In outline:
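Adrenal carcinoma line H295R, run per OECD 456 with minor changes, was forskolin-stimulated (10 uM, 48 h) before a 48 h chemical exposure at 0.1% DMSO. Secreted 11-deoxycortisol was quantified by HPLC-MS/MS.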

Assay [8] in a line: CEETOX_H295R_OHPREG: CeeTox H295R High-throughput Steroidogenesis Assay for OH-Pregnenolone (OHPREG) (AID 2283434; active means hit-call score of the fitted dose curve at least 0.9, where 1 is the maximum; inactive means score below 0.9). Particulars: actives raise or lower the signal. In outline: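 H295R, 10 uM forskolin pre-stim 48 h; test chemical 48 h, 0.1% DMSO final. MTBE extraction, reverse-phase C18 HPLC-ESI+ MS/MS of medium. Gain/loss vs DMSO; viability by MTT in same wells.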
A short description of assay [9]: CEETOX_H295R_OHPROG: CeeTox H295R High-throughput Steroidogenesis Assay for OH-Progesterone (OHPROG) (AID 2283435; active means hit-call score of the fitted dose curve at least 0.9, where 1 is the maximum; inactive means score below 0.9;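 on AC50: 17alpha-hydroxyprogesterone secreted into medium measured by HPLC-MS/MS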). Particulars: actives raise or lower the signal. In outline: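 HPLC-MS/MS quantification of 17alpha-hydroxyprogesterone secreted by H295R cells after 48 h chemical exposure, following 48 h 10 uM forskolin prestimulation. Gain or loss of signal fitted relative to DMSO. Viability checked by MTT in the same wells.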

Assay [10] is described as follows: CEETOX_H295R_CORTIC: CeeTox H295R High-throughput Steroidogenesis Assay for Corticosterone (CORTIC) (AID 2283437; active means hit-call score of the fitted dose curve at least 0.9, where 1 is the maximum; inactive means score below 0.9;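 further: corticosterone secreted into medium quantified by mass spectrometry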). Particulars: actives raise or lower the signal. In outline:
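48 h forskolin (10 uM) prestim, then 48 h chemical exposure, final DMSO 0.1%. Readout: corticosterone in medium by LC-MS/MS after MTBE extraction. Gain/loss fit vs DMSO; MTT viability in same wells.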

Assay [11] is described as follows: CEETOX_H295R_CORTISOL: CeeTox H295R High-throughput Steroidogenesis Assay for Cortisol (AID 2283438; active means hit-call score of the fitted dose curve at least 0.9, where 1 is the maximum; inactive means score below 0.9;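 further: cortisol secreted into medium quantified by LC-MS/MS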). Particulars: actives raise or lower the signal. The gist of the method: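 Read-out: cortisol in culture medium by reverse-phase C18 HPLC with ESI-positive tandem MS, after MTBE liquid-liquid extraction. Cells: human adrenal H295R, forskolin-primed (10 uM, 48 h) before 48 h chemical exposure in 0.1% DMSO.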

Assay [12] is described as follows: CEETOX_H295R_DOC: CeeTox H295R High-throughput Steroidogenesis Assay for DOC (AID 2283439; active means hit-call score of the fitted dose curve at least 0.9, where 1 is the maximum; inactive means score below 0.9). Particulars: actives raise or lower the signal. The gist of the method:
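Human adrenocortical H295R cells, passages up to 10, received 10 uM forskolin for 48 h before chemical addition. After another 48 h exposure in 0.1% DMSO, secreted DOC was measured by LC-MS/MS, with gain or loss fitted against DMSO controls.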

A short description of assay [13]: CEETOX_H295R_ESTRADIOL: CeeTox H295R High-throughput Steroidogenesis Assay for Estradiol (AID 2283440; active means hit-call score of the fitted dose curve at least 0.9, where 1 is the maximum; inactive means score below 0.9;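 further: estradiol secreted into medium quantified by LC-MS/MS after dansyl derivatisation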). Particulars: actives raise or lower the signal. In outline:
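H295R cells pre-stimulated 48 h with 10 uM forskolin, then exposed 48 h to chemical in 0.1% DMSO. Medium estradiol quantified by MTBE extraction, dansyl derivatisation and HPLC-MS/MS; bidirectional fit versus DMSO; MTT viability required >/=70%.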

Assay [14] is described as follows: CEETOX_H295R_ESTRONE: CeeTox H295R High-throughput Steroidogenesis Assay for Estrone (AID 2283441; active means hit-call score of the fitted dose curve at least 0.9, where 1 is the maximum; inactive means score below 0.9;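 further: estrone secreted into medium measured by LC-MS/MS after dansyl derivatization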). Particulars: actives raise or lower the signal. The gist of the method: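 Forskolin-stimulated H295R cells are treated 48 h with chemical, and estrone in the medium is measured by LC-MS/MS. Activity is fitted in both directions relative to DMSO controls, with chemicals diluted until MTT viability reaches at least 70%.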

Assay [15] in a line: CEETOX_H295R_PROG: CeeTox H295R High-throughput Steroidogenesis Assay for Progesterone (PROG) (AID 2283442; active means hit-call score of the fitted dose curve at least 0.9, where 1 is the maximum; inactive means score below 0.9). Particulars: actives raise or lower the signal. In outline: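 H295R adrenal cells prestimulated 48 h with 10 uM forskolin, then exposed 48 h to test chemical in 0.1% DMSO. Progesterone in medium quantified by HPLC-MS/MS after MTBE extraction; viability checked by MTT in same wells.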

Assay [16] addresses Bile acid receptor (Homo sapiens) (UniProt Q96RI1). Kind of assay: OT_FXR_FXRSRC1_1440: Odyssey Thera (OT) 24-hour HEK293T Protein-Complementation Assay for Farnesoid X receptor/SRC-1 Co-activator (AID 2283384). In outline:
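Fluorescence readout, 24 h post-dose, HEK293T; FXR and SRC-1 fused to complementary reporter fragments, association reconstitutes signal. Positive-direction fit vs DMSO baseline.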

Inconclusive results are not listed. Active and inactive are the calls of the source. How the source made its calls, unless noted: active means hit-call score of the fitted dose curve at least 0.9, where 1 is the maximum; inconclusive means response in the unintended direction; inactive means score below 0.9.

Chain of Retinoic acid receptor RXR-alpha (Homo sapiens) (P19793 whole entry, looked up, the tested form may be a part): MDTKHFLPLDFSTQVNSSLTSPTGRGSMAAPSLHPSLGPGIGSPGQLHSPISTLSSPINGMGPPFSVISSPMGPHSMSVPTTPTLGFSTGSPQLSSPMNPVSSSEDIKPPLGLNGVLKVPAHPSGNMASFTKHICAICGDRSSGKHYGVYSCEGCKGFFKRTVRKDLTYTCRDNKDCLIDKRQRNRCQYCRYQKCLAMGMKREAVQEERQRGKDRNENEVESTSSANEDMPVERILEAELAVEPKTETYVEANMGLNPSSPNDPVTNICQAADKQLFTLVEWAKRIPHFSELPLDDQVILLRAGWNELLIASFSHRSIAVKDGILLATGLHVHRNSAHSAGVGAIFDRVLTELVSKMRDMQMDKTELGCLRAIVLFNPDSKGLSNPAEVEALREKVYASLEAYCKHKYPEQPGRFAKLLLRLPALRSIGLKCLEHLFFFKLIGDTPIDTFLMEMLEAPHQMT
Chain of Estrogen receptor (Homo sapiens) (P03372 whole entry, looked up): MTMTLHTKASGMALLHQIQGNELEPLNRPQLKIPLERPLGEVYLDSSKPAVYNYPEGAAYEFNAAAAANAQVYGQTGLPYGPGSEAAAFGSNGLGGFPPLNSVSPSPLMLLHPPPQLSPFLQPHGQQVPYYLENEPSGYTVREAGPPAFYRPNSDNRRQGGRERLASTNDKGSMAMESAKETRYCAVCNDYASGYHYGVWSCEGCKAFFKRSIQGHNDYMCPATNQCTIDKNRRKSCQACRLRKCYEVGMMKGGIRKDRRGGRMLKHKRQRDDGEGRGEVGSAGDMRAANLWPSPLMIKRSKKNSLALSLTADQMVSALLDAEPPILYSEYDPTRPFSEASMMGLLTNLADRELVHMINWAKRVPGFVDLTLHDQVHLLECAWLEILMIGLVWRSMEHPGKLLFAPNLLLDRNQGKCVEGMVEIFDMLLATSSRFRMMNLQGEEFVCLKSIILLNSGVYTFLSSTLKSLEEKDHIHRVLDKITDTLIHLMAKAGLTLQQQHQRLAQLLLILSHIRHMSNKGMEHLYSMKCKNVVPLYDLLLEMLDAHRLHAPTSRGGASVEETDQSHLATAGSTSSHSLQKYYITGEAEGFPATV
Chain of Peroxisome proliferator-activated receptor gamma (Homo sapiens) (P37231 whole entry, looked up, the tested form may be a part): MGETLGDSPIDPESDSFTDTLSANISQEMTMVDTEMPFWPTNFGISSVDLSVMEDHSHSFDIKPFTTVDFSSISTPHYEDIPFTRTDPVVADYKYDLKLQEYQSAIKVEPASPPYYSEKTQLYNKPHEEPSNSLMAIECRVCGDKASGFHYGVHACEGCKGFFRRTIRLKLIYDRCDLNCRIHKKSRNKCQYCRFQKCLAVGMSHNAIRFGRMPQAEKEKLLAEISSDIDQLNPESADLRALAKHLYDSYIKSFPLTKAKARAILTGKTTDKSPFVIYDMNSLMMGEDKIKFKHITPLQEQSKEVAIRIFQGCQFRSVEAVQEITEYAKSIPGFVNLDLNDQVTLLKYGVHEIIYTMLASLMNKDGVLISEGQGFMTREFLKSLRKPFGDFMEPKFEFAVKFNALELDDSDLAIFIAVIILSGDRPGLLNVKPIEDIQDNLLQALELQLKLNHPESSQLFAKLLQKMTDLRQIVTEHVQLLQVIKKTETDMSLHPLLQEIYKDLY
Chain of Bile acid receptor (Homo sapiens) (Q96RI1 whole entry, looked up, the tested form may be a part): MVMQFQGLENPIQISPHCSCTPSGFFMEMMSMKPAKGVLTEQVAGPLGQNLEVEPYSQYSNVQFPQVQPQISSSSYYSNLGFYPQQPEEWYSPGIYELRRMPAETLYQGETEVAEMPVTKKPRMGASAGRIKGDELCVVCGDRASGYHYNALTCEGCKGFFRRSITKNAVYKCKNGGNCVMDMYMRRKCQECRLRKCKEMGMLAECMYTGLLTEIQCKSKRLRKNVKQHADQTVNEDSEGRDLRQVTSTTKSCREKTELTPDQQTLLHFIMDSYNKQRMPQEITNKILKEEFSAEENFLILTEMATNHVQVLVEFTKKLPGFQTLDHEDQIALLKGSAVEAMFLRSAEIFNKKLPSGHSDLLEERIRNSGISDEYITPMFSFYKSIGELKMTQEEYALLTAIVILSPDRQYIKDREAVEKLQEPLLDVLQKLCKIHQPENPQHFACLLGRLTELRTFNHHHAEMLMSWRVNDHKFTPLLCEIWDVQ

`CCCCCCCCCC=O`: the call in assay [1], in assay [2], in assay [3], in assay [4], in assay [5] and in [6] was inactive.
For `C=C(C)C(=O)O`, the outcome in [1], in [2], in assay [3], in assay [5] and in [6] was inactive.
As a reminder, the AC50 is the midpoint of the concentration-response curve, whichever way the signal moves. Take `NC(=O)Nc1ccc(Cl)cc1`: the outcome in [1], in assay [2], in [4], in [5], in [6] and in assay [7] was inactive. Also, the outcome in assay [8], in [9], in assay [11], in [12], in assay [13] and in [14] was inactive. For the same compound, the compound was classed as inactive in assay [15]. For the same compound, the half-maximal activity concentration (AC50) in assay [10] was 27.6 µM (active).
Regarding `NC(=O)NC1NC(=O)NC1=O` (stereo not drawn), the result in [3], in assay [4], in assay [5] and in [6] was inactive.
With `CCC/C=C/C=O`, the result in [1], in [2], in [5] and in assay [6] was inactive.
As for `CC(C)c1cccc(O)c1`, the result in assay [1], in [2], in assay [3], in assay [4], in assay [5] and in assay [6] was inactive. Moreover, the outcome in assay [7], in [8], in assay [10], in [11], in [12] and in [13] was inactive. For the same compound, the call in assay [14] and in assay [15] was inactive. Moreover, the AC50 in [9] is 39 µM (active).
`Cc1ccc(O)c(C(C)(C)C)c1`: the AC50 in [3] was 50 µM (active). The call in [4], in assay [5] and in [6] was inactive.
With `OC1OC[C@@H](O)[C@H](O)[C@H]1O` (stereo partly drawn), the compound was called inactive in assay [3], in [4], in [5] and in assay [6].
`CCCCCCCCCCN`: the AC50 in assay [3] was 59.8 µM (active); in assay [4], 78.2 µM (active).
As for `CCCCCCCCCCCCCCCC(=O)OC[C@H](O)[C@H]1OC(=O)C(O)=C1O`, the compound was called inactive in [1], in assay [2], in [3], in assay [5] and in assay [6]. The AC50 in [4] was 84.2 µM (active).
In the case of `Cc1ccc(S)cc1`, the compound was classed as inactive in assay [1], in assay [2], in [5] and in assay [6]. Besides, the concentration at half-maximal activity (AC50) in [3] was 79.4 µM (active); in assay [4], 79.8 µM (active).
Regarding `O=C1C(c2[nH]c3ccc(S(=O)(=O)O)cc3c2O)=Nc2ccc(S(=O)(=O)O)cc21`, the compound was called inactive in assay [3], in assay [4], in [5] and in assay [6].
With `CC(C)=CCCC(C)CC=O` (stereo not drawn), the compound was called inactive in [16], in assay [3], in assay [5] and in [6].
